Assay outcomes from PubChem BioAssay.
A selection: hits, their analogues and other compounds. The true share with any hit is near 9.3%.
ELG1 genotoxic: inducers of genotoxicity in HEK293T ELG1-luciferase cells | HEK293T ELG1-luciferase reporter, luminescence, 16 h | Potency, µM (top dose mostly 46 µM), for inactives: at the top dose activity change, positive = activation, hits mostly activators | actives 1.3% (n = 330,000) | AID 504466; note: % of control where 0% means no effect; nearly all actives have a fitted effect of over 60% in size
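Luminescence read-out: rising ELG1-luciferase signal, reflecting elevated ELG1 protein under genetic stress, flags genotoxic compounds. Cells were treated for 16 hr at 37 °C before ONE-Glo detection.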
ELG1 repair inh: blocks ELG1-dependent DNA repair in HEK293T cells | HEK293T ELG1-luciferase reporter, luminescence, 16 h; DNA damage induced by 5-fluorouridine | Potency, µM (series often up to 46.1 µM), without a hit: at the top dose activity change, negative = inhibition, actives largely listed as inhibitors | actives 2.3% (n = 330,000); note: % is set by controls: 0 for no effect and ±100 for the full control effect; nearly all actives have a fitted effect of over 55% in size
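DMSO vehicle served as the neutral condition. Each well held 2,000 cells given 5-fluorouridine plus compound; after 16 hr at 37 °C/5% CO2, ONE-Glo was added and luciferase measured 30 min later.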
NPC1 promoter act: activators of NPC1 promoter. Huh7 NPC1 promoter luciferase reporter, 24 h. actives 2.4% (n = 320,000). Potency, µM (highest dose often 9.22 µM), inactives show at the highest dose activation, usual class: activators. AID 485313; note: % of control where 0% means no effect; nearly all actives have a fitted effect of over 60% in size
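Cells: Huh7 expressing luciferase under the NPC1 promoter, 1500/well. Seeded 2 h, compound added, incubated 24 h at 37 °C. Luciferase reagent, 10 min ambient, then luminescence.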
FLuc counter: firefly luciferase modulation, counter-screen for miR-21 project; P08659; purified FLuc, Km substrates, luminescence inhibition; Potency, µM (highest dose often 57.5 µM), for inactives: at the top dose activity change, negative = inhibition, usual class: inhibitors; actives 6.9% (n = 360,000); AID 588342;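 note: plate controls were vehicle for no effect and reference inhibitor for full effect; nearly all actives have a fitted effect of over 55% in size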
Target sequence (P08659 whole entry, looked up): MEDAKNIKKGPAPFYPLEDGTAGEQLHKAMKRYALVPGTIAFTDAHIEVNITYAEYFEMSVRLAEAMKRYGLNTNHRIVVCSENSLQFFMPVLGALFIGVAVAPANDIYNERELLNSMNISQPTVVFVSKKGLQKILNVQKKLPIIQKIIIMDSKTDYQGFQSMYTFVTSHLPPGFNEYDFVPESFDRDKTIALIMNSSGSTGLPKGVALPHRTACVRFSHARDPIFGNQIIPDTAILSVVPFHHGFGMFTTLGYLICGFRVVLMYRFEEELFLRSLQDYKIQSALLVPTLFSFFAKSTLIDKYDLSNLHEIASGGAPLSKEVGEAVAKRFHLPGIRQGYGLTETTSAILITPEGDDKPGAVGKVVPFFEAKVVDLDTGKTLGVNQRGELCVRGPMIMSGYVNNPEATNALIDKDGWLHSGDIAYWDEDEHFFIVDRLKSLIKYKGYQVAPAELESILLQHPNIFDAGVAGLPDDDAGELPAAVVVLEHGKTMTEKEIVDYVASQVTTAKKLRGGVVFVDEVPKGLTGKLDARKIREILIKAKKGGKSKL
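Purified P. pyralis luciferase (10nM final) with 10uM D-luciferin and 10uM ATP (Km levels) in 50mM Tris acetate pH 7.5, 10mM Mg acetate, 0.01% Tween-20, 0.05% BSA; qHTS 6-point titration, ~60 µM downward; luminescence read.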
SMN2 splice up: SMN2 splice variant enhancement; Potency, µM (series often up to 46.1 µM), for the others: at the top dose activity change, positive = activation, usual class: activators; HEK293 SMN2-luciferase splicing reporter, luminescence, 30-36 h; actives 2.8% (n = 210,000); note: % of control where 0% means no effect; nearly all actives have a fitted effect of over 55% in size
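HEK293 cells carry an SMN2 minigene-luciferase reporter in which exon 7 inclusion puts luciferase in frame. Cells were seeded at 2000 cells/well, attached for 10-12 hours, then exposed to compounds for 30-36 hours at 37C before ONE-Glo luminescence.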
Rab9 promoter act: activates the Rab9 promoter | Potency, µM (doses to about 9.22 µM), without a hit: at the top dose activation, negative = inhibition, usual class: activators | actives 2.8% (n = 320,000) | Huh7 Rab9 promoter-luciferase reporter, luminescence, 24 h; note: % of control where 0% means no effect; nearly all actives have a fitted effect of over 60% in size
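Luminescence read-out: Huh7 cells stably expressing Rab9-luciferase, treated 24 h with compound at 37 °C, then lysed with luciferase reagent for 10 min at ambient before reading.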
Numbers without * were called inactive; ? = inconclusive; / = no result shown; [ ] = another dose, or the depositor's remark. Calls come from the whole dose curve; as a rule, active = well fitted curve in the direction sought with a large enough effect; inconclusive = small, poorly fitted or top-dose-only effect, or another doubt; inactive = no such curve, though single readings can be large; an effect the other way counts as inactive or inconclusive. Potency is the fitted concentration of half-maximal effect.

SMILES	ELG1 genotoxic	ELG1 repair inh	NPC1 promoter act	FLuc counter	SMN2 splice up	Rab9 promoter act
Cc1cccc(/C(N)=N/OC(=O)N2CCOCC2)c1	8%	-3%	29%	17µM*	-85%	26%
Cc1nc2cc3ccccc3cc2c(=O)[nH]1	?	?	?	13µM*	?	?
N=c1oc2c3c4c(cc2cc1C(=O)Nc1ccccc1)CCCN4CCC3	?	?	?	1.9µM*	10µM*	?
COc1ccccc1NS(=O)(=O)c1ccc2oc(SC)nc2c1	-11%	-6%	-1%	-2%	/	0%
O=C(CCSc1ccc(Cl)cc1)NN=C1CCCCCC1	30%	-15%	-5%	3%	-27%	-2%
COc1ccc(C(=O)CSc2ccc(-c3ccccc3)nn2)cc1	-1%	4%	0%	-16%	11%	-5%
C/C(CC(=O)Nc1ccccn1)=N\NC(=O)C(=O)Nc1ccccc1C	-3%	2%	-2%	0%	2%	-2%
COCc1nnc(NC(=O)C(C)C)s1	-1%	23%	1%	6%	?	0%
Cc1ccc2[nH]c3c(c2c1)CN(C(=O)CN1CCN(Cc2ccc4c(c2)OCO4)CC1)CC3	-13%	?	6%	2%	-16%	-5%
CC(=O)/C=C/c1ccc2ccccc2n1	?	-23%	-27%	?	-35%	-5%
N/C(Cc1ccc(Cl)cc1Cl)=N\OC(=O)Cc1cccs1	12%	?	10%	5.4µM*	15%	-3%
Cc1ccc(Cl)cc1NC(=O)CCCn1c(=O)c2cccn2c2ccccc21	/	/	/	12µM*	/	/
Cn1c(SCC(=O)c2ccccc2)nnc1-c1cccnc1	-2%	?	27%	-19%	4%	?
Nc1cccc(CP(=O)(c2ccccc2)c2ccccc2)c1	-1%	?	1%	-1%	/	-4%
CC(C)OC(=O)c1ccc(COC(=O)c2cccc(-c3nnc(-c4ccccc4)o3)c2)cc1	?	?	2.2µM*	?	5µM*	2.5µM*
O=C1OC(c2ccc(Br)cc2)=N/C1=C\N1CCCCC1	15µM*	?	2.2µM*	?	13µM*	2.5µM*
O=C(O)c1ccc(NC(=S)NC(=O)c2ccc(-c3ccccc3)cc2)cc1	14%	?	21%	6µM*	0%	?
Cc1ccc(CN2CCN(/N=C/c3ccc(C)s3)CC2)cc1	-1%	-1%	1%	4%	-12%	-7%
Cc1ccc2nc(N3CCOCC3)c(C=O)cc2c1	?	?	23%	21µM*	/	13%
O=C(COc1ccc(Cl)cc1)N1CCN(C(=O)c2cccs2)CC1	-6%	13%	-5%	-2%	/	-10%
O=C(O)c1cc2nc(-c3ccccc3)cc(C(F)(F)F)n2n1	0%	10%	3%	2%	/	-20%
O=C(c1cc2ccccc2oc1=O)N(Cc1ccccc1)C1CCS(=O)(=O)C1 (stereo unspecified)	?	?	?	21µM*	-6%	?
COc1cccc(/C=N/NC(=O)c2cccs2)c1	21µM*	?	?	5.4µM*	/	2.8µM*
CCOc1cc(/C=N/NC(=O)c2cccnc2)ccc1O	-1%	1%	-5%	-2%	/	-6%
COc1ccccc1C(=O)Nc1cc2ccccc2oc1=O	2.8µM*	?	5.6µM*	?	?	4µM*
SMILES	ELG1 genotoxic	ELG1 repair inh	NPC1 promoter act	FLuc counter	SMN2 splice up	Rab9 promoter act
CCN(C(=O)CSc1nnc(COc2cccc(C)c2)o1)c1nc(C)cs1	1%	19%	1%	0%	/	11%
FC(F)(F)c1ccc(/C=N/NC(=S)NC2CCCCC2)cc1	2%	-19%	0%	-1%	3%	6%
COC(=O)c1c(-c2cccs2)csc1NC(=O)COc1ccccc1	/	/	/	6.7µM*	/	/
COc1ccc(C(=O)Nc2ccccc2C(=O)NC(C)C)cc1OC	-2%	18µM*	6%	-6%	-5%	0%
O=C(Nc1cc(-c2ccccc2)[nH]n1)c1ccc(Cl)cc1	?	?	2µM*	11µM*	/	3.2µM*
Cc1ccc(C(=O)NCCc2ccccc2)cc1S(=O)(=O)N1CCOCC1	6%	?	23%	?	/	?
C=CC[C@@H](CC(=O)N(CCO)Cc1ccccc1)C(=O)N[C@@H](COC(=O)[C@@H](CC=C)Cc1ccc(F)cc1)Cc1ccccc1	-9%	?	/	/	/	/
CC(C)CC(=O)Nc1ccc(S(=O)(=O)N2CCCC2)cc1	0%	1%	-2%	-2%	/	5%
O=C(Cc1c(F)cccc1Cl)Nc1cccc(S(=O)(=O)NC2=NCCCCC2)c1	15%	4%	1%	2%	/	-3%
COc1ccc(NC(=O)c2oc3ccc(S(=O)(=O)N4CCCCC4)cc3c2C)cc1	/	/	/	1%	/	/
COc1ccc(Cl)cc1C(=O)Nc1ccc2oc(-c3ccc(C(C)(C)C)cc3)nc2c1	/	/	/	9.5µM*	-5%	/
COc1cc(C(=O)NCCOc2cccc3cccnc23)cc(OC)c1OC	-11%	8.2µM*	-22%	1%	-18%	-22%
Cc1cccc(C(=O)n2nc(C)c(S(=O)(=O)N3CCOCC3)c2C)c1	/	/	/	-9%	/	/
CCOC(=O)c1c(S(=O)(=O)NCC(=O)Nc2cccc(F)c2)c(C)n(C)c1C	-1%	5%	-2%	2%	/	-2%
COC(=O)c1sc(NC(=O)c2c(C)noc2C)nc1C	?	1%	6%	24µM*	/	-2%
Cc1ccc(-c2nnc(-c3cccs3)o2)cc1	5.2µM*	?	3.5µM*	6.7µM*	13µM*	1.6µM*
CCCOc1ccc2nc(C)c(CCC)c(SC(=N)N)c2c1	-3%	-11%	1%	-1%	/	-3%
O=C(NCCCO)c1ccc2[nH]c3ccccc3c2c1	11%	?	1%	24µM*	12%	1%
CCOC(=O)c1cnc(SCC(C)C)nc1N	?	?	3.2µM*	6.7µM*	14µM*	2.5µM*
Cc1ccc(-n2c(=O)c3c(cnn3C)n(CC(=O)Nc3cc(C)ccc3C)c2=O)cc1	/	/	/	-1%	2%	/
Cc1ccc(NC(=O)c2ncc(Cl)c(Cl)c2Cl)cc1C	?	?	-3%	-15%	?	2.8µM*
CSc1ccc(Cl)c(C(=O)Nc2ccc(Cl)cn2)c1	-4%	-14%	-13%	-10%	/	-11%
O=C(c1cc2ccccc2o1)c1cccs1	16%	?	3.5µM*	11µM*	?	2.8µM*
